# From PubChem BioAssay
# IMPase inh – qHTS Assay for Identifying the Cell-Membrane Permeable IMPase Inhibitors; CHO-M1 cells, IP1 accumulation, HTRF TR-FRET ratio; inhibition (IP1 accumulation), % at 46.1 µM; 120,000 tested, under 10 active; active means well fitted curve in the direction sought with a large enough effect in the signal ratio, not every such curve was filed as active; inconclusive means small, poorly fitted or top-dose-only effect, or a change in a side signal; inactive means no such curve, though single readings can be large or run the other way; the % refers to the signal ratio;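 further: cells stimulated with carbachol in lithium chloride buffer; higher means more IMPase inhibition seen as more IP1 and lower FRET ratio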
# Target sequence (P97697 whole entry, looked up): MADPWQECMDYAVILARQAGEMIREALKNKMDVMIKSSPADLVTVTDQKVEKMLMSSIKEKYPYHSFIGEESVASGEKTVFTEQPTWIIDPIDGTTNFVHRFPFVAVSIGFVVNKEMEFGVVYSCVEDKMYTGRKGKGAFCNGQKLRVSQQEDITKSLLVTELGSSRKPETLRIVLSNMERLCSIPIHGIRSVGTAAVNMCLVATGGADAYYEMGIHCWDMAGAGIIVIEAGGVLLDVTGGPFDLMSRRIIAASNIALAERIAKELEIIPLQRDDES
#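 The IP-One HTRF competitive assay in carbachol-stimulated CHO-M1 cells quantifies cellular IP1. Compounds spanned up to 46 uM final, and activity is expressed as AC50 from concentration-response fits of the ratio and donor data.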
# IMPase Li cell – qHTS Assay for Identifying the Cell-Membrane Permeable IMPase Inhibitors: Potentiation with Lithium. Potency, µM (series often up to 59.4 µM), hits mostly inhibitors. CHO-M1 cells, IP1 TR-FRET (IP-One), carbachol + lithium. hit rate 0.35% among 210,000. AID 1457, 2008;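 further: IP1 builds up when IMPase is blocked and the TR-FRET signal falls; nearly all actives have a fitted effect of over 50% in size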
#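 Readout is a homogeneous TR-FRET IP1 immunoassay (Ex 320, Em 665 and 620), where raised cytosolic IP1 lowers signal. Cells were CHO-M1 treated 30 min at 37C with test compounds plus a little lithium; AC50 values came from Hill-equation fitting.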
# 12-hLO inh – qHTS Assay for Inhibitors of 12-hLO (12-human lipoxygenase) | Polyunsaturated fatty acid lipoxygenase ALOX12 (Homo sapiens), P18054 | purified 12-hLO, xylenol orange hydroperoxide absorbance | Potency, µM (top dose mostly 57.1 µM), hits mostly inhibitors | hit rate 0.12% among 150,000 | AID 1452, 2008; further: nearly all actives have a fitted effect of over 55% in size
#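 Purified human 12hLO (150 nM final) was preincubated with compounds for 15 min at room temperature in 25 mM Hepes pH 7.0, 0.01% Triton X-100, then reacted with 40 uM arachidonic acid for 30 min. Hydroperoxide was detected with ferrous iron/xylenol orange.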
# PNC assembly inh – High Content Assay for Compounds that inhibit the Assembly of the Perinucleolar Compartment; PC3M PTB-GFP, PNC prevalence imaging, 16 h; active compounds read low; AID 2417, 2010; activity change (PNC), negative = inhibition, % at 10 µM; hit rate 3.1% among 140,000;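 active means readout at or below -70, meaning at least 70% loss of cells showing the perinucleolar compartment, a nuclear body marking cancer cells; inconclusive means readout between -30 and a set limit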
#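 PC3M cells stably expressing PTB-GFP, 750–1000 cells/well, treated 16 h at 37 °C with compound (23 nl of library stock), in duplicate. After paraformaldehyde fixation and Hoechst stain, imaged at 20x; PNC prevalence scored by image analysis.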
# A number is an active result; - = inactive; ? = inconclusive; . = not tested or not shown; [ ] = dose if it differs, or a comment. Many of the other results were omitted from the sample, so hits are more common in it than they were. Unless noted, the call rests on the fitted dose curve; in most records, active means well fitted curve in the direction sought with a large enough effect; inconclusive means small, poorly fitted or top-dose-only effect, or another doubt; inactive means no such curve, though single readings can be large; an effect the other way counts as inactive or inconclusive.
SMILES,IMPase inh,IMPase Li cell,12-hLO inh,PNC assembly inh
CCCCNc1nc2ccccc2n1CC(=O)N1CCc2ccccc2C1,-,-,-,-
COCCn1c(=O)c(-c2ccc(OC)cc2)nc2cnc(OC)nc21,.,-,-,.
Nn1c(SCC(=O)Nc2ccc3c(c2)OCO3)nnc1-c1ccncc1,?,-,-,-
COc1ccc2nc(SCC(=O)Nc3cc(C)on3)[nH]c2c1,-,-,-,-97
COc1ccccc1-n1c(SCC(=O)Nc2ccc(C)cc2)nc(O)cc1=O,-,-,0.0794µM,-
CC(C)C(OC(=O)c1cccc(S(=O)(=O)NCC(F)(F)F)c1)C(=O)NC(N)=O (stereo unspecified),.,-,.,.
Cc1cccc(OCC(O)CN2CC3(C)CC2CC(C)(C)C3)c1 (stereo unspecified),.,-,-,?
Cc1ccc(-c2c(C)n([O-])c3c([n+]2=O)CCCCC3)cc1,.,-,-,-114
CCOC(=O)C1CCCN(C(=O)Nc2ccccc2)C1 (stereo unspecified),-,-,-,-
C=C(Br)CN(C)CC(=C)Br,.,-,-[11.4 µM],.
CCOC(=O)N1CCC(NC(=O)C(Cc2ccccc2)NC(=O)C2CCCCC2)CC1 (stereo unspecified),-,-,-,?
O=C(O)C[C@H](Cc1ccccc1)C(=O)O,.,-,-[11.4 µM],.
O=C(CSC1=NCCN1)Nc1ccccc1,.,-,-[11.4 µM],.
Cn1c(=O)c2c(ncn2Cc2ccccc2)n(C)c1=O,-,-,-,-
Cc1cc(NC(=O)CSc2nnc(-c3ccncc3)n2N)ccc1Br,-,-,-,-89
CS(=O)(=O)N1CCN(CC2CC3C=CC2C3)CC1 (stereo unspecified),-,-,-,-89
COc1ccccc1CNC(=O)C(CC(C)C)NC(=O)C1CCC(C)CC1 (stereo unspecified),-,-,-,-102
COc1ccc(NC(=O)c2ccccc2NS(C)(=O)=O)cc1OC,-,-,-,?
COc1ccc(C(c2nnnn2CC2CCCO2)N2CCC(C(N)=O)CC2)cc1 (stereo unspecified),-,-,-,-
CC1CCc2c(sc3nc(CSc4n[nH]c(N)n4)[nH]c(=O)c23)C1 (stereo unspecified),.,-,-,-94.8
COc1ccc(OC)c(S(=O)(=O)Nc2cc(OC)c(Cl)cc2OC)c1,?,-,-,-
N#Cc1ccccc1OCCOCCNC1CCCC1,.,-,-,?
CN(Cc1ccco1)c1cc(-c2ccoc2)ncn1,.,-,.,.
Cc1ccccc1-n1c(C)nnc1SCC(=O)N1CCc2ccccc2C1,.,-,-,-107
Cc1cc(Cc2cc(C)cc(C(C)(C)C)c2O)c(O)c(Cc2cc(C)cc(C(C)(C)C)c2O)c1,.,-,-[11.4 µM],.
SMILES,IMPase inh,IMPase Li cell,12-hLO inh,PNC assembly inh
COc1cccc(/C=N/NC(=O)c2cc3c(OC)c(OC)ccc3[nH]2)c1OC,.,-,-,-83.6
C=CC1=C(C)C2=NC1=CC1=NC(=CC3=NC(=CC4=NC(=C2)C(C)=C4CCC(=O)O)C(CCC(=O)O)=C3C)C(C=C)=C1C.[Zn],-,-,?,.
CC(NS(=O)(=O)c1ccc(CCC(=O)N2CCN(C)CC2)cc1)c1ccccc1 (stereo unspecified),-,-,-,-81.7
Cc1cc(-n2c(C)cc(C(=O)CN3C(=O)NC4(CCCCC4)C3=O)c2C)no1,-,-,-,?
CCCc1nc(SCC(=O)Nc2nc3c(s2)CCCC3)c2ccccc2n1,-,13µM,-,-
O=C(Nc1cc(S(=O)(=O)Nc2ccccc2Cl)ccc1O)c1sc2cc(Cl)ccc2c1Cl,.,-,.,.
O=C(c1cn(-c2ccccc2)nc1-c1cccs1)N1CCN(c2ccccc2)CC1,-,-,-,-83.1
CCOC(=O)c1c(CN2CCOCC2)n(-c2ccccc2)c2cc(Br)c(OC)cc12,-,-,-,-92.4
COc1ccc(NC(=O)N(C2CCCCC2)C(C)c2cccnc2)c(OC)c1 (stereo unspecified),-,-,-,-84.9
COCCOC(=O)c1c(C)oc2ccc(OCc3ccccc3)cc12,.,-,-,-113.8
Cc1ccc(CNc2ccc(N3CCOCC3)cc2)s1,-,-,?,-
COc1ccc(Cc2nnc(NC(=O)C3CCCO3)s2)cc1 (stereo unspecified),-,-,-,-123
NC(=O)N/N=C/c1cc(Br)ccc1OC(=O)c1ccccc1,.,-,-,-81
CCc1nc(SCC(=O)Nc2nc3c(s2)CCCC3)c2ccccc2n1,?,10µM,-,-
